# Calls of active or inactive are those of the source. How the calls were made is not given here.
# Test: inhibitors of hydroxyurea-induced Chk1 phosphorylation, primary screen, imaging, HeLa, phospho-Chk1 antibody, percent positive cells (AID 1186)
# Details: hydroxyurea-induced phospho-Chk1 immunofluorescence imaging, higher = more signal
row,SMILES,z-score
1,CN(C)CCCNC(=O)[C@@H]1c2ccccc2C(=O)N(Cc2ccccc2)[C@H]1c1ccc(CO)cc1,0.242 (inactive)
2,COc1ccc([Si](C)(C)[C@H]2[C@H](CC(=O)N3CCC[C@H]3CO)O[C@@]3(C(=O)N(Cc4cccc(N5C(=O)COc6ccccc65)c4)c4ccccc43)[C@@H]2C)cc1,0.0942 (inactive)
3,C=CC[C@]1(C(=O)NCc2ccccc2)N=C(c2ccc(OCCCO)cc2)O[C@H]1c1ccccc1,0.0635 (inactive)
4,COC(=O)[C@@]1(Cc2ccc(F)cc2)[C@H]2c3cc(C(=O)N(C)C)n(Cc4ccc(OC)c(OC)c4)c3C[C@H]2CN1C(=O)c1ccccc1,0.427 (inactive)
5,O=C(CS)NCCCCCNC(=O)[C@H]1C[C@H]2C(=O)N3CCC[C@H]3C(=O)N2[C@H]1c1cccc(OCCO)c1,-0.58 (inactive)
6,Cn1cccc1C(O)C1C=CC2C(=O)NC(=O)C2N1Nc1ccccn1 (stereo unspecified),0.242 (inactive)
7,O=C1O[C@@H](c2ccccc2)[C@@H](c2ccccc2)N2[C@@H](c3ccc(OCCO)cc3)[C@]3(C(=O)Nc4ccccc43)[C@@H](C(=O)N3CCN(c4ncccn4)CC3)[C@H]12,0.189 (inactive)
8,COC(=O)c1c(CC[C@@H](CO)NC(=O)N[C@H](Cc2ccccc2)Cn2cc(-c3ccccc3N)nn2)oc(C(C)=O)c1C(=O)OC,-0.125 (inactive)
9,COC(=O)[C@@H]1N=C(c2ccc(OCCCO)cc2)O[C@@H]1c1ccccc1N=[N+]=[N-],-0.292 (inactive)
10,CCOC(=O)C1=CC[C@H]2C(=O)N(CC)C(=O)[C@@H]12,0.379 (inactive)
11,C=C(/C(=C/C[C@H](OC(C)=O)c1ccc(OCCO)cc1)c1cnc2ccccc2c1)C(C)C,-0.319 (inactive)
12,N#Cc1ccc(NN2C(C(O)c3cc(C(F)(F)F)cc(C(F)(F)F)c3)C=CC3C(=O)N(c4ccccc4)C(=O)C32)cc1 (stereo unspecified),0.245 (inactive)
13,COCCOC(=O)N1C(=O)[C@@]2(c3cc(C#CCNC(N)=O)ccc31)[C@H](c1ccccc1OCCO)N1[C@H](c3ccccc3)[C@H](c3ccccc3)OC(=O)[C@H]1[C@@H]2C(=O)N1CCN(c2ncccn2)CC1,-0.44 (inactive)
14,CC(C)[Si]1(C(C)C)O[C@@H](c2ccccc2)c2cc(C3CC3)nc(-c3ccccc3)c21,-0.652 (inactive)
15,COc1ccc([Si](C)(C)[C@@H]2[C@@H](CC(=O)N3CCC[C@H]3CO)O[C@]3(C(=O)N(Cc4cccc(N5CCC5=O)c4)c4ccccc43)[C@H]2C)cc1,-0.532 (inactive)
16,CN(C)c1ccc(C(O)C2C=CC3C(=O)N(c4ccccc4)C(=O)C3N2Nc2ccccc2F)cc1 (stereo unspecified),-0.0191 (inactive)
17,CCCCCN1CC=CC23O[C@@H]4C=CCOC(=O)[C@@H]4[C@H]2C(=O)N(CCCCCCO)[C@@H]3C1=O (stereo partly specified),-0.0533 (inactive)
18,CC(C)(C)OC(=O)CC[C@]1(C(N)=O)COC(c2ccc(OCCCO)cc2)=N1,0.764 (inactive)

row,SMILES,z-score
1,CC(C)(C)OC(=O)CC[C@]1(C(=O)NCc2ccccc2)N=C(c2ccc(OCCCO)cc2)O[C@H]1c1ccccc1,-0.179 (inactive)
2,COc1ccc(CCNC(=O)[C@@H]2c3ccccc3C(=O)N(c3ccc(C)cn3)[C@H]2c2ccc(CO)cc2)cc1,0.274 (inactive)
3,CC1CC/C=C\[C@H]2OC34C=CCN(Cn5nnc6ccccc65)C(=O)[C@H]3N(CCO)C(=O)[C@@H]4C2C(=O)O1 (stereo partly specified),-0.384 (inactive)
4,C[N+](C)(C)CCCCCCNC(=O)[C@@H]1C[C@@H]2C(=O)N3CCC[C@H]3C(=O)N2[C@@H]1c1cccc(OCCO)c1,-0.173 (inactive)
5,CN1C(=O)[C@@]2(CCC(=O)OC(C)(C)C)N=C(c3ccc(OCCCO)cc3)O[C@H]2c2ccccc21,-0.414 (inactive)
6,COCC1=C2[C@@H](CCc3ccccc3)OB(O)C[C@@H]2n2c(=O)n(-c3ccccc3)c(=O)n2C1,0.0264 (inactive)
7,CCCCC(=C=CC[C@H](O)c1ccccc1OCCO)C[C@H](O)COCc1ccccc1,-0.15 (inactive)
8,COCCOC(=O)N1C(=O)[C@@]2(c3cc(C#CCNC(N)=O)ccc31)[C@H](c1ccc(O)cc1)N1[C@H](c3ccccc3)[C@H](c3ccccc3)OC(=O)[C@H]1[C@@H]2C(=O)N1CCCCCCC1,0.149 (inactive)
9,CC(C)NC(=O)[C@@H]1c2ccccc2C(=O)N(CC23CC4CC(CC(C4)C2)C3)[C@H]1c1ccc(CO)cc1,-0.111 (inactive)
10,CCCC[C@@H]1C[C@H]1[C@@H](NS(=O)(=O)c1cccc2cccnc12)c1ccc(-c2ccccc2)cc1,-0.121 (inactive)
11,CC(C)N1CC=CC23O[C@@H]4C=CCCOC(=O)C4[C@H]2C(=O)N(CCCCCCO)[C@@H]3C1=O (stereo partly specified),-0.478 (inactive)
12,CC(C)=C1C(=O)C(c2ccccc2)=C2CN3C(=O)N(CCc4ccccc4)C(=O)[C@]3(Cc3ccc(F)cc3)[C@H]21,0.0852 (inactive)
13,CO[C@H]1O[C@H](CO)[C@@H](OC(=O)Nc2ccc(C#N)cc2)[C@H](OC(=O)c2cc3ccccc3[nH]2)[C@H]1OC(=O)c1cc2ccccc2[nH]1,-0.487 (inactive)
14,[N-]=[N+]=NCc1ccccc1[C@@H]1OC(c2ccc(OCCCO)cc2)=N[C@]1(Cc1ccccc1)C(=O)N1CCOCC1,-0.449 (inactive)
15,CC(C)c1ccc(NN2C(C(O)c3ccc4c(c3)OCO4)C=CC3C(=O)N(c4ccccc4)C(=O)C32)cc1 (stereo unspecified),-0.575 (inactive)
16,COCC(=C=CC[C@@H](O)c1ccccc1OCCO)CCO,-0.595 (inactive)
17,CC(C)OC(=O)C=C1C[C@@H](c2ccc(C#N)cc2)O[C@@H](c2ccc(C#N)cc2)O1,0.296 (inactive)
18,CC(C)(C)N1CC=CC23O[C@@H]4C=CCCOC(=O)C4[C@H]2C(=O)N(CCCCCO)[C@@H]3C1=O (stereo partly specified),-1.05 (inactive)

# From PubChem BioAssay
